Experimental data taken from PubChem BioAssay (NCATS).
Records with an inconclusive call do not appear. The source made the active and inactive calls. Calls follow the shape of the dose curve; as a rule, active = well fitted cell-killing curve with a large enough effect; inconclusive = small, poorly fitted or top-dose-only effect; inactive = flat fitted curve, though single readings scatter.

Experiment: Cellular viability qHTS for adrenocortical cancer (ACC) cell line SW-13 (AID 1963989); also: nearly all actives have a fitted effect of over 65% in size;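 as to activity (max response): cells grown in serum-free medium with ITS supplement; % is scaled to controls: 0 for no effect and ±100 for the full control effect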
Details: SW-13 ACC cells viability, CellTiter-Glo, 48 h; activity (max response): hits give low values
How it was run: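 Here, serum-free SW-13 cultures were dosed up to 46 uM. Following 48 h, ATP-dependent luminescence (CellTiter-Glo) reported viable cells, and logistic modeling produced IC50 values.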
Potency is read from the fitted curve at half-maximal effect.

Structure (SMILES)	activity (max response)	Potency
COCCCc1sc(-c2ccccc2)nc1C(=O)Nc1ccccc1-c1nc2cc(CN3CCCC3)cnc2s1	-19.6% (inactive)	
CCC(=O)O[C@]1(C(=O)COC)[C@@H](C)C[C@H]2[C@@H]3CCC4=CC(=O)C=C[C@]4(C)C3(F)[C@@H](O)C[C@@]21C (stereo not given in full)	1.6% (inactive)	
Nc1ccc(N=Nc2ccccc2)c(N)n1	-2.95% (inactive)	
Cc1c(I)c(=O)n(-c2ccccc2)n1C	0.251% (inactive)	
CCCCCCn1c(=O)c2c(ncn2C)n(C)c1=O	14% (inactive)	
CN1C(C)(C)CCCC1(C)C	-4.6% (inactive)	
CCCCCC1Nc2cc(C(F)(F)F)c(S(N)(=O)=O)cc2S(=O)(=O)N1 (stereo not given)	4.72% (inactive)	
CC(=O)Nc1ccc(S(=O)(=O)Nc2ccc([N+](=O)[O-])cc2)cc1	3.97% (inactive)	
CCCCCCCCCCCCOCCO	0.306% (inactive)	
CCNC(=O)[C@H]1O[C@@H](n2cnc3c(N)nc(NCCc4ccc(CCC(=O)O)cc4)nc32)[C@H](O)[C@@H]1O	-2.22% (inactive)	
CC[C@H]1OC(=O)[C@H](C)[C@@H](O[C@H]2C[C@@](C)(OC)[C@@H](O)[C@H](C)O2)[C@H](C)[C@@H](O[C@@H]2O[C@H](C)C[C@H](N(C)C)[C@H]2O)[C@](C)(O)C[C@@H](C)C(=O)[C@H](C)[C@@H](O)[C@]1(C)O	4.41% (inactive)	
C=CCN1C[C@H](C(=O)N(CCCN(C)C)C(=O)NCC)C[C@@H]2c3cccc4[nH]cc(c34)C[C@H]21	3.88% (inactive)	
CCCCCOc1ccc(C2SC(=O)NC2=O)cc1OCC (stereo not given)	-6.25% (inactive)	
CC(C)[N+](C)(CCOC(=O)C1c2ccccc2Oc2ccccc21)C(C)C	-9.17% (inactive)	
C[C@]12CC[C@@H]3c4ccc(O)cc4CC[C@H]3[C@@H]1C[C@@H](O)[C@@H]2O	-7.09% (inactive)	
C=C1/C(=C/C=C2\CCCC3(C)[C@@H]([C@H](C)/C=C/C=C/C(O)(CC)CC)CC[C@@H]23)C[C@@H](O)C[C@@H]1O (stereo not given in full)	-11% (inactive)	
Cc1ccc(C(C)C)cc2c(C)ccc1-2	0.775% (inactive)	
COc1ccnc2[nH]cc(C(=O)C(=O)N3CCN(C(=O)c4ccccc4)C[C@H]3C)c12	1.31% (inactive)	
c1ccc(CCNc2nc(-c3ccccc3)cs2)cc1	-5.01% (inactive)	
NCC(=O)Nc1cncc(-c2nn3c(=O)cc(N4CCNCC4)nc3s2)c1	-17.3% (inactive)	

Structure (SMILES)	activity (max response)	Potency
Cc1ccc(O)c(-n2nc3ccccc3n2)c1	-8.34% (inactive)	
CCN(CC)c1ccc(C(=C2C=CC(=[N+](CC)CC)C=C2)c2cc(S(=O)(=O)O)ccc2S(=O)(=O)[O-])cc1		8.2 µM (active)
CCCCNc1ccc(C(=O)OCCN(CC)CC)cc1	-7.77% (inactive)	
COc1cc2c(cc1OCCCN1CCCC1)N=C(N)C21CCC1	-9.17% (inactive)	
COC(=O)c1c(Cl)c(Cl)c(C(=O)OC)c(Cl)c1Cl	12.2% (inactive)	
CC[C@H](c1ccc(O)cc1)[C@@H](CC)c1ccc(O)cc1		5.17 µM (active)
COc1cc(=C2C=c3ccccc3=N2)[nH]/c1=C/c1[nH]c(C)cc1C		28.2 µM (active)
CC(C)OC(=O)[C@H](C)N[P@](=O)(OC[C@H]1O[C@@H](n2ccc(=O)[nH]c2=O)[C@](C)(F)[C@@H]1O)Oc1ccccc1		3.98 µM (active)
CCC(C)CNCC(=O)N1CCc2sccc2C1c1cccc(C)n1 (stereo not given)	11.1% (inactive)	
O=C(CCNC(=O)c1ccc(OC(F)(F)F)cc1)N[C@@H]1CCCc2ccccc21	-26.4% (inactive)	
O=C([C@@H](Cc1cccc(C(F)(F)F)c1)NS(=O)(=O)c1cc(F)c2c(c1)CCNC2)N1CCCC1	-8.82% (inactive)	
CN1CCC(OC(c2ccccc2)c2ccccc2)CC1	0.851% (inactive)	
CC[N+](CC)(CCNC(=O)C(=O)NCC[N+](CC)(CC)Cc1ccccc1Cl)Cc1ccccc1Cl	-1.37% (inactive)	
CN(C)CCNC(=O)COc1c2cccc1Cc1cccc(c1OCC(=O)NCCN(C)C)Cc1cccc(c1OCC(=O)NCCN(C)C)Cc1cccc(c1OCC(=O)NCCN(C)C)C2	14.5% (inactive)	
CCCc1c(OCCCCc2nn[nH]n2)ccc(C(C)=O)c1O	-4.43% (inactive)	
CCC(=O)c1c(O)cc(O)cc1O	-1.99% (inactive)	
Fc1ccc(-c2nc(-c3ccccc3F)[nH]c2-c2ccncc2)cc1	-20.2% (inactive)	
CNC(=O)c1c(C)oc2cc(Oc3ncnc4cc(OC)c(OC)cc34)ccc12	9.66% (inactive)	
OCCOCCN1CCN(C2=Nc3ccccc3Sc3ccccc32)CC1	-9.48% (inactive)	
O=C(Nc1ccccc1)Nc1ccc(-c2ccc(C(=O)[C@@H]3CCC[C@H]3C(=O)O)cc2)cc1	-19.9% (inactive)	

Experiment: Cellular viability qHTS for adrenocortical cancer (ACC) cell line NCI-H295R (AID 1963990); also: nearly all actives have a fitted effect of over 60% in size;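 as to activity change, negative = viability loss: 0% = DMSO only wells and -100% = full killing with cytotoxic reference compound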
Details: CellTiter-Glo ATP luminescence, 48 h; series mostly up to 46.1 µM; activity change, negative = viability loss: at the top concentration
How it was run: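 Viability of NCI-H295R after 48 h of treatment (final up to 46 uM) measured through cellular ATP luminescence.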

Structure (SMILES)	activity change, negative = viability loss	Potency
COCCCc1sc(-c2ccccc2)nc1C(=O)Nc1ccccc1-c1nc2cc(CN3CCCC3)cnc2s1	-20.8% [at 20 µM] (inactive)	
CCC(=O)O[C@]1(C(=O)COC)[C@@H](C)C[C@H]2[C@@H]3CCC4=CC(=O)C=C[C@]4(C)C3(F)[C@@H](O)C[C@@]21C (stereo not given in full)	-20.6% (inactive)	
Nc1ccc(N=Nc2ccccc2)c(N)n1	-9.77% (inactive)	
Cc1c(I)c(=O)n(-c2ccccc2)n1C	2.88% (inactive)	
CCCCCCn1c(=O)c2c(ncn2C)n(C)c1=O	-4.04% (inactive)	
CN1C(C)(C)CCCC1(C)C	-6.45% (inactive)	
CCCCCC1Nc2cc(C(F)(F)F)c(S(N)(=O)=O)cc2S(=O)(=O)N1 (stereo not given)	-11.2% (inactive)	
CC(=O)Nc1ccc(S(=O)(=O)Nc2ccc([N+](=O)[O-])cc2)cc1	-8.53% (inactive)	
CCCCCCCCCCCCOCCO	-23.2% (inactive)	
CCNC(=O)[C@H]1O[C@@H](n2cnc3c(N)nc(NCCc4ccc(CCC(=O)O)cc4)nc32)[C@H](O)[C@@H]1O	-11.9% (inactive)	
CC[C@H]1OC(=O)[C@H](C)[C@@H](O[C@H]2C[C@@](C)(OC)[C@@H](O)[C@H](C)O2)[C@H](C)[C@@H](O[C@@H]2O[C@H](C)C[C@H](N(C)C)[C@H]2O)[C@](C)(O)C[C@@H](C)C(=O)[C@H](C)[C@@H](O)[C@]1(C)O	11.8% [at 20 µM] (inactive)	
C=CCN1C[C@H](C(=O)N(CCCN(C)C)C(=O)NCC)C[C@@H]2c3cccc4[nH]cc(c34)C[C@H]21	5.85% (inactive)	
CC(C)[N+](C)(CCOC(=O)C1c2ccccc2Oc2ccccc21)C(C)C	-20.5% (inactive)	
C[C@]12CC[C@@H]3c4ccc(O)cc4CC[C@H]3[C@@H]1C[C@@H](O)[C@@H]2O	-20% (inactive)	
Cc1ccc(C(C)C)cc2c(C)ccc1-2	-19.3% (inactive)	
COc1ccnc2[nH]cc(C(=O)C(=O)N3CCN(C(=O)c4ccccc4)C[C@H]3C)c12	-0.186% (inactive)	
c1ccc(CCNc2nc(-c3ccccc3)cs2)cc1	5.5% (inactive)	
NCC(=O)Nc1cncc(-c2nn3c(=O)cc(N4CCNCC4)nc3s2)c1	1.69% (inactive)	

Structure (SMILES)	activity change, negative = viability loss	Potency
Cc1ccc(O)c(-n2nc3ccccc3n2)c1	-1.16% (inactive)	
CCN(CC)c1ccc(C(=C2C=CC(=[N+](CC)CC)C=C2)c2cc(S(=O)(=O)O)ccc2S(=O)(=O)[O-])cc1		7.31 µM (active)
CCCCNc1ccc(C(=O)OCCN(CC)CC)cc1	-7.59% (inactive)	
COc1cc2c(cc1OCCCN1CCCC1)N=C(N)C21CCC1	-23.5% (inactive)	
COC(=O)c1c(Cl)c(Cl)c(C(=O)OC)c(Cl)c1Cl	-7.67% [at 92.7 µM] (inactive)	
CC[C@H](c1ccc(O)cc1)[C@@H](CC)c1ccc(O)cc1		2.59 µM (active)
COc1cc(=C2C=c3ccccc3=N2)[nH]/c1=C/c1[nH]c(C)cc1C		7.94 µM (active)
CCC(C)CNCC(=O)N1CCc2sccc2C1c1cccc(C)n1 (stereo not given)	-0.661% (inactive)	
O=C(CCNC(=O)c1ccc(OC(F)(F)F)cc1)N[C@@H]1CCCc2ccccc21	-14.1% (inactive)	
O=C([C@@H](Cc1cccc(C(F)(F)F)c1)NS(=O)(=O)c1cc(F)c2c(c1)CCNC2)N1CCCC1	-15.4% (inactive)	
CC[N+](CC)(CCNC(=O)C(=O)NCC[N+](CC)(CC)Cc1ccccc1Cl)Cc1ccccc1Cl	1.77% (inactive)	
CN(C)CCNC(=O)COc1c2cccc1Cc1cccc(c1OCC(=O)NCCN(C)C)Cc1cccc(c1OCC(=O)NCCN(C)C)Cc1cccc(c1OCC(=O)NCCN(C)C)C2	4.99% [at 9.17 µM] (inactive)	
CCCc1c(OCCCCc2nn[nH]n2)ccc(C(C)=O)c1O	-1.7% (inactive)	
Fc1ccc(-c2nc(-c3ccccc3F)[nH]c2-c2ccncc2)cc1	0.431% (inactive)	
CNC(=O)c1c(C)oc2cc(Oc3ncnc4cc(OC)c(OC)cc34)ccc12	12.2% (inactive)	
OCCOCCN1CCN(C2=Nc3ccccc3Sc3ccccc32)CC1	-17.4% (inactive)	
O=C(Nc1ccccc1)Nc1ccc(-c2ccc(C(=O)[C@@H]3CCC[C@H]3C(=O)O)cc2)cc1	-0.0718% (inactive)	
